Calb FLC: C. albicans growth inhibition with fluconazole, primary screen, CaCi-2 strain, Alamar Blue fluorescence | C. albicans CaCi-2 (fluconazole-resistant clinical isolate) + fluconazole, 48 h | growth inhibition, % (no concentration beside the values) | hit rate 0.57% among 300,000;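 active = growth inhibition above about 58% in most replicates, limit read from the data, passing the limit was not always enough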;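 note: all wells also contain fluconazole at 8 µg/ml as a sub-toxic cotreatment; 0% = median of DMSO wells and 100% = median of geldanamycin control wells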
Mdm2 MdmX PPI: inhibitors of human Mdm2-MdmX association, primary screen, cell-based, luminescence, split luciferase, SaOS-2, uHTS | Protein Mdm4 (Homo sapiens) + E3 ubiquitin-protein ligase Mdm2 (Homo sapiens), … | inhibition, % at 8 µM | AID 485346, 2010 | hit rate 3% among 330,000 | SaOS-2 split-luciferase Mdm2/MdmX complementation;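 active = inhibition of at least 50% at 8 µM in the primary screen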
Beta cell apopt: inhibitors of cytokine-induced beta cell apoptosis, primary screen, luminescence; INS-1E cytokine-induced death, ATP luminescence, 48 h; percent of positive-control rescue, neutral wells zero; protection from apoptosis, % (concentration not given with the values); hit rate 0.8% among 300,000; AID 435005, 2010;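 active = Every replicate reaches about 75%, or at least half do and their mean reaches it too, limit read from the data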;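 note: 0% = cytokine-treated negative control wells and 100% = positive control rescue; higher means more ATP so stronger rescue from cytokine killing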
MPTP inh: mitochondrial permeability transition pore inhibitors, primary screen, biochemical, isolated mouse mitochondria, absorbance; Ca2+ swelling absorbance, 30 min; inhibition, % at 10 µM; AID 602449, 2012; hit rate 1.4% among 360,000;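 active = inhibition of 50% or more, scaled per plate between neutral and stimulator controls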;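 note: 0% = DMSO wells given calcium and 100% = 1 mM EGTA wells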
SKKanGAS inh: S. pyogenes SKKanGAS growth inhibitors in kanamycin, primary screen, streptokinase expression inhibitor project, SKKanGAS strain, BacTiter-Glo luminescence; 6 h; inhibition, % at 7.5 µM; hit rate 1.3% among 300,000;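 active = mean replicate score, as percent of positive control median, at least 50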;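 note: strain carries kanamycin resistance gene driven by streptokinase promoter and grows in 40 µg/ml kanamycin; loss of luminescence reflects streptokinase promoter inhibition or plain growth inhibition; 0% = median of DMSO wells and 100% = positive control at its reference dose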
CSC inhib: cancer stem cell viability inhibitors, primary screen, luminescence. cancer stem cell-like cells viability. inhibition, % at 7.5 µM. hit rate 1.1% among 300,000; in the data active = inhibition above about 75%; tested in HMLE shEcad cells
Rh123 counter: fluorescence retest of MPTP screen hits in isolated mitochondria, single concentration | shares compounds with MPTP inh | membrane potential, Rhodamine 123 fluorescence | hit rate 78% among 5,000 | inhibition, % at 10 µM; in the data active = inhibition above about 22%;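 note: 0% = DMSO vehicle and 100% = positive control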
MPTP abs DR: mitochondrial permeability transition pore inhibitors, dose response, biochemical, absorbance, uHTS hits; AID 651561, 2012; hit rate 58% among 780; shares compounds with MPTP inh; IC50, µM; isolated mitochondria swelling; in the data active = IC50 below about 20 µM
MPTP cs DR: fluorescent counter-screen in isolated mitochondria, dose response, counter-screen for MPTP inhibitor project, biochemical, fluorescence, uHTS hits; shares compounds with MPTP inh; isolated mitochondria counterscreen, fluorescence read-out; IC50, µM; hit rate 49% among 780; in the data active = IC50 below about 80 µM
Starred values were filed as active, the others as inactive; i = inactive; ? = inconclusive; . = no result shown. Only some compounds are listed: those with a hit (about 5.4% of all), similar ones and a draw of the others.

SMILES	Calb FLC	Mdm2 MdmX PPI	Beta cell apopt	MPTP inh	SKKanGAS inh	CSC inhib	Rh123 counter	others
CN(NC(=O)C(=O)NCc1ccco1)C(=O)Nc1ccc(Cl)cc1	.	.	.	85*	.	.	109*
COc1ccc(Cl)c2sc(N(CCN(C)C)C(=O)c3ccc4c(c3)OCCO4)nc12	-13	33	.	74*	-2	-9	-13	MPTP abs DR=i;MPTP cs DR=50*
Clc1ccc(N/N=C/c2ccncc2)cc1Cl	?	-62	.	70*	3	.	56*
FC(F)Sc1ccc(NC(=S)NC2CCC(NC(=S)Nc3ccc(SC(F)F)cc3)CC2)cc1 (configuration not stated)	-12	26	2	4	9	25	.
COC(=O)c1ccc(NC(=O)CN2CCN(S(=O)(=O)c3ccc(Br)cc3)CC2)cc1	9	12	-8	4	45	-6	.
COc1cccc(CC2(CO)CCN(C(=O)NCCc3ccccc3)CC2)c1	2	25	-1	0	-1	11	.
Cc1ccc(S(=O)(=O)Nc2cc(Cl)c(O)cc2C)cc1	-23	16	-4	65*	2	-7	13	MPTP abs DR=15*;MPTP cs DR=23*
Oc1c(Cl)cc(Cl)cc1C1=NNC(c2ccc(Cl)cc2)C1 (configuration not stated)	.	.	.	68*	.	.	30*
Cc1cc(C)nc(-n2nc(C)c(Br)c2Nc2ccc(Br)cc2)n1	-6	11	-2	2	33	1	.
CCN1C(=O)/C(=C\c2ccc(-c3cccc(C(=O)OC)c3)o2)SC1=Nc1ccc(C(=O)O)cc1	10	30	-5	.	46	-8	.
CSc1ccccc1OCc1cc(C(=O)NCCn2nc(C)cc2C)no1	7	21	.	0	3	12	.
CC(=O)Oc1ccccc1C(=O)Oc1ccc(/C=N/n2cnnc2)cc1	-4	-11	-7	1	8	-2	.
COCCNC(=O)CN1CCC(NC(=O)C(C)(C)C)CC1	18	1	-6	-2	-2	16	.
COc1ccc(Nc2ncnc3ccccc23)cc1	-14	8	.	0	-5	2	.
O=C(Nc1ccc(N2CCOCC2)cc1)C1(S(=O)(=O)c2ccccc2)CC1	?	-1	0	0	1	-21	.
CC(C)(C)Nc1nc2nonc2nc1NC(C)(C)C	-19	9	20	93*	1	1	99*
O=C(Nc1ccc(Cl)c(Cl)c1)Oc1ccc(NC(=O)c2ccco2)cc1	-3	33	53	102*	72*	.	77*
CS/C(=N\S(=O)(=O)c1cccs1)Nc1cccc(Cl)c1C	57	28	0	1	9	16	.
N#Cc1ccc(NC(=S)Nc2ccccc2)cc1	1	-11	-4	90*	14	13	92*
COC(=O)/C=C1\SC(=NC(=O)c2cccc(Cl)c2)NC1=O	2	-24	0	60*	4	7	37*
FC(F)(F)c1nc(N2CCCC2)ncc1-c1nnnn1-c1ccccc1	4	8	21	73*	1	.	65*
O=C(Nc1ccc(Oc2ccccc2)cc1)C1CCN(c2c3c(nc4ncnn24)CCC3)CC1	23	37	58	67*	13	4	76*
CC(C)CC(C(=O)Nc1oc(-c2ccccc2)c(-c2ccccc2)c1C#N)N1C(=O)c2ccccc2C1=O (configuration not stated)	.	17	4	74*	8	13	69*
